# Measurements from the supplement of paper PMC8728848.
# The entries come from a sample that favours the strongest signals as a whole.
# B1: Gal 3 (Homo sapiens), P17931 (protein)
# chain: MADNFSLHDALSGSGNPNPQGWPGAWGNQPAGAGGYPGASYPGAYPGQAPPGAYPGQAPPGAYHGAPGAYPGAPAPGVYPGPPSGPGAYPSSGQPSAPGAYPATGPYGAPAGPLIVPYNLPLPGGVVPRMLITILGTVKPNANILDFQRGNDVAFHFNPRFNENNRRVIVCNTKLDNNWGREERQSVFPFESGKPFKIQVLVEPDHFKVAVNDAHLLQYNHRVKKLNEISKLGISGDIDLTSASYTMI
# How the values were obtained:
# Assay in all cases: glycan array binding signal (z-score within array); higher = stronger binding
# Details in all cases: glycan notation: IUPAC condensed, linker removed
# [1] = biological target: Fuc(a1-2)Gal(b1-3)GlcNAc(b1-3)Gal(b1-4)Glc
# Procedure, shortened: (§1)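 The binding signal is a Z-score computed within each array. Data were drawn from 3228 arrays in the Consortium for Functional Glycomics database, restricted to those with a known protein sequence. Scores were averaged over arrays of the same protein sequence at different concentrations or buffers, and over linkers, and negative values can be taken as non-binding.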
# [2] = biological target: Fuc(a1-2)Gal(b1-3)[Fuc(a1-4)]GlcNAc(b1-3)[Gal(b1-4)GlcNAc(b1-6)]Gal(b1-4)Glc
# Procedure, shortened: as §1
# [3] = biological target: Fuc(a1-2)Gal(b1-4)GlcNAc(b1-3)Gal(b1-4)GlcNAc(b1-3)Gal(b1-4)GlcNAc
# Procedure, shortened: as §1
# [4] = biological target: Fuc(a1-2)[Gal(a1-3)]Gal(b1-3)GlcNAc(b1-2)Man(a1-3)[Fuc(a1-2)[Gal(a1-3)]Gal(b1-3)GlcNAc(b1-2)Man(a1-6)]Man(b1-4)GlcNAc(b1-4)GlcNAc
# Procedure, shortened: as §1
# [5] = biological target: Fuc(a1-2)[Gal(a1-3)]Gal(b1-4)GlcNAc(b1-2)Man(a1-3)[Fuc(a1-2)[Gal(a1-3)]Gal(b1-4)GlcNAc(b1-2)Man(a1-6)]Man(b1-4)GlcNAc(b1-4)GlcNAc
# Procedure, shortened: as §1
# [6] = biological target: Fuc(a1-2)[GalNAc(a1-3)]Gal(b1-4)GlcNAc
# Procedure, shortened: as §1
# [7] = biological target: Fuc(a1-2)[GalNAc(a1-3)]Gal(b1-4)GlcNAc(b1-2)Man(a1-3)[Fuc(a1-2)[GalNAc(a1-3)]Gal(b1-4)GlcNAc(b1-2)Man(a1-6)]Man(b1-4)GlcNAc(b1-4)GlcNAc
# Procedure, shortened: as §1
# [8] = biological target: Fuc(a1-2)[GalNAc(a1-3)]Gal(b1-4)GlcNAc(b1-3)Gal(b1-4)GlcNAc(b1-3)Gal(b1-4)GlcNAc
# Procedure, shortened: as §1
# [9] = biological target: Fuc(a1-2)[GalNAc(b1-3)]Gal
# Procedure, shortened: as §1
# [10] = biological target: Fuc(a1-3)[Gal(b1-4)]GlcNAc6S
# Procedure, shortened: as §1
# [11] = biological target: Gal(a1-3)Gal(b1-4)GlcNAc(b1-3)GalNAc
# Procedure, shortened: as §1
# [12] = biological target: Gal(a1-3)[Gal(a1-4)]Gal(b1-4)GlcNAc
# Procedure, shortened: as §1
# [13] = biological target: Gal(a1-4)Gal(b1-3)GlcNAc(b1-2)Man(a1-3)[Gal(a1-4)Gal(b1-3)GlcNAc(b1-2)Man(a1-6)]Man(b1-4)GlcNAc(b1-4)GlcNAc
# Procedure, shortened: as §1
# [14] = biological target: Gal(b1-3)Gal(b1-4)GlcNAc(b1-2)Man(a1-3)[Gal(b1-3)Gal(b1-4)GlcNAc(b1-2)Man(a1-6)]Man(b1-4)GlcNAc(b1-4)GlcNAc
# Procedure, shortened: as §1
# [15] = biological target: Gal(b1-3)GalNAc(a1-3)[Fuc(a1-2)]Gal(b1-4)GlcNAc
# Procedure, shortened: as §1
# [16] = biological target: Gal(b1-3)[Neu5Ac(b2-6)]GalNAc
# Procedure, shortened: as §1
# [17] = biological target: Gal(b1-4)GlcNAc(b1-2)[Gal(b1-4)GlcNAc(b1-4)]Man(a1-3)[Gal(b1-4)GlcNAc(b1-2)[Gal(b1-4)GlcNAc(b1-6)]Man(a1-6)]Man(b1-4)GlcNAc(b1-4)GlcNAc
# Procedure, shortened: as §1
# [18] = biological target: Gal(b1-4)GlcNAc(b1-3)Gal(b1-3)GlcNAc
# Procedure, shortened: as §1
# [19] = biological target: Gal(b1-4)GlcNAc(b1-3)Gal(b1-4)GlcNAc(b1-3)Gal(b1-4)GlcNAc
# Procedure, shortened: as §1
# [20] = biological target: Gal(b1-4)GlcNAc(b1-3)[GlcNAc(b1-6)]Gal(b1-4)GlcNAc
# Procedure, shortened: as §1
# [21] = biological target: Gal3S(b1-4)[Fuc(a1-3)]Glc
# Procedure, shortened: as §1
# Gal6S(b1-4)Glc = biological target: Gal6S(b1-4)Glc
# Procedure, shortened: as §1
# [22] = biological target: GalNAc(b1-3)Gal(a1-6)Gal(b1-4)Glc
# Procedure, shortened: as §1
# [23] = biological target: GlcNAc(a1-6)Gal(b1-4)GlcNAc
# Procedure, shortened: as §1
# [24] = biological target: GlcNAc(b1-4)GlcNAc(b1-4)GlcNAc(b1-4)GlcNAc(b1-4)GlcNAc
# Procedure, shortened: as §1
# [25] = biological target: GlcNAc(b1-6)Gal(b1-4)GlcNAc
# Procedure, shortened: as §1
# GlcNAc(b1-6)GalNAc = biological target: GlcNAc(b1-6)GalNAc
# Procedure, shortened: as §1
# Kdn(a2-3)Gal(b1-4)Glc = biological target: Kdn(a2-3)Gal(b1-4)Glc
# Procedure, shortened: as §1
# Kdn(a2-3)Gal(b1-4)GlcNAc = biological target: Kdn(a2-3)Gal(b1-4)GlcNAc
# Procedure, shortened: as §1
# [26] = biological target: Man(a1-2)Man(a1-6)[Man(a1-3)]Man(a1-6)[Man(a1-2)Man(a1-2)Man(a1-3)]Man
# Procedure, shortened: as §1
# [27] = biological target: Neu5Ac(a2-3)Gal(b1-3)GlcNAc(b1-3)GalNAc
# Procedure, shortened: as §1
# [28] = biological target: Neu5Ac(a2-3)Gal(b1-4)GlcNAc(b1-3)Gal(b1-4)GlcNAc(b1-3)Gal(b1-4)GlcNAc
# Procedure, shortened: as §1
# [29] = biological target: Neu5Ac(a2-3)Gal(b1-4)[Fuc(a1-3)]GlcNAc
# Procedure, shortened: as §1
# [30] = biological target: Neu5Ac(a2-3)Gal6S(b1-4)GlcNAc
# Procedure, shortened: as §1
# [31] = biological target: Neu5Ac(a2-6)Gal(b1-4)GlcNAc(b1-2)Man(a1-6)[Gal(b1-4)GlcNAc(b1-2)Man(a1-3)]Man(b1-4)GlcNAc(b1-4)GlcNAc
# Procedure, shortened: as §1
# [32] = biological target: Neu5Ac(a2-6)Gal(b1-4)GlcNAc(b1-3)Gal(b1-4)[Fuc(a1-3)]GlcNAc(b1-3)Gal(b1-4)[Fuc(a1-3)]GlcNAc
# Procedure, shortened: as §1
# Neu5Gc(a2-6)GalNAc = biological target: Neu5Gc(a2-6)GalNAc
# Procedure, shortened: as §1
binder,measurement,setting,value
B1,glycan array binding signal (z-score),[1],1.9
same,glycan array binding signal (z-score),[2],-0.331
same,glycan array binding signal (z-score),[3],3.62
same,glycan array binding signal (z-score),[4],3.84
same,glycan array binding signal (z-score),[5],5.09
same,glycan array binding signal (z-score),[6],2.16
same,glycan array binding signal (z-score),[7],4.33
same,glycan array binding signal (z-score),[8],4.1
same,glycan array binding signal (z-score),[9],-0.382
same,glycan array binding signal (z-score),[10],-0.391
same,glycan array binding signal (z-score),[11],0.949
same,glycan array binding signal (z-score),[12],-0.388
same,glycan array binding signal (z-score),[13],-0.389
same,glycan array binding signal (z-score),[14],4.28
same,glycan array binding signal (z-score),[15],2.57
same,glycan array binding signal (z-score),[16],-0.386
same,glycan array binding signal (z-score),[17],2.3
same,glycan array binding signal (z-score),[18],2.35
same,glycan array binding signal (z-score),[19],4.37
same,glycan array binding signal (z-score),[20],-0.307
same,glycan array binding signal (z-score),[21],-0.39
same,glycan array binding signal (z-score),Gal6S(b1-4)Glc,-0.376
same,glycan array binding signal (z-score),[22],-0.388
same,glycan array binding signal (z-score),[23],-0.392
same,glycan array binding signal (z-score),[24],-0.379
same,glycan array binding signal (z-score),[25],-0.389
same,glycan array binding signal (z-score),GlcNAc(b1-6)GalNAc,-0.391
same,glycan array binding signal (z-score),Kdn(a2-3)Gal(b1-4)Glc,-0.391
same,glycan array binding signal (z-score),Kdn(a2-3)Gal(b1-4)GlcNAc,-0.386
same,glycan array binding signal (z-score),[26],-0.379
same,glycan array binding signal (z-score),[27],-0.375
same,glycan array binding signal (z-score),[28],3.82
same,glycan array binding signal (z-score),[29],-0.39
same,glycan array binding signal (z-score),[30],-0.387
same,glycan array binding signal (z-score),[31],-0.391
same,glycan array binding signal (z-score),[32],-0.386
same,glycan array binding signal (z-score),Neu5Gc(a2-6)GalNAc,-0.392
